Experiments:
Settings in all cases: inducer concentration 5 mM; 6 h; Cupriavidus necator H16; minimal medium + 0.4% gluconate
[1] = tested on: AcoR/P_H16_RS19445 acetoin biosensor (pEH052); test: relative induction of RFP reporter vs primary effector; higher = stronger activation
Method: (§1)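 Orthogonality screen of 21 primary inducers against 21 transcription factor/inducible promoter–mRFP biosensors in C. necator H16 in minimal medium, robotic 96-well format, 5 mM inducer, 30 °C. OD-normalised RFP fluorescence was read 6 h later and expressed as relative induction (%) = 100 × (FL compound − FL uninduced)/(FL primary inducer − FL uninduced); mean of n=4. Cognate pairs (100% by definition) omitted.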

[2] = tested on: AraC/P_araBAD L-arabinose biosensor (pEH176); test: as above
Method: as §1

[3] = tested on: BadR/P_H16_RS27200 cyclohexanecarboxylate biosensor (pEH159); test: as above
Method: as §1

[4] = tested on: BenM/P_H16_RS09790 benzoate biosensor (pEH148); test: as above
Method: as §1

[5] = tested on: FdsR/P_H16_RS03165 formate biosensor (pEH134); test: as above
Method: as §1

[6] = tested on: GabR/P_H16_RS23655 GABA biosensor (pEH256); test: as above
Method: as §1

[7] = tested on: HpdA/P_H16_RS24175 L-tyrosine biosensor (pEH158); test: as above
Method: as §1

[8] = tested on: NahR/P_H16_RS08125 salicylate biosensor (pEH042); test: as above
Method: as §1

[9] = tested on: OapR/P_H16_RS01330 beta-alanine biosensor (pEH147); test: as above
Method: as §1

[10] = tested on: PcaQ/P_H16_RS30145 3,4-dihydroxybenzoate biosensor (pEH161); test: as above
Method: as §1

[11] = tested on: PhgR/P_H16_RS05530 phenylglyoxylate biosensor (pEH155); test: as above
Method: as §1

[12] = tested on: TtdR/P_H16_RS10665 tartrate biosensor (pEH083); test: as above
Method: as §1

[13] = tested on: XdhR/P_H16_RS05055 xanthine biosensor (pEH154); test: as above
Method: as §1

[14] = tested on: heterologous L-rhamnose-inducible system; test: as above
Method: as §1

[15] = tested on: heterologous acrylate-inducible system; test: as above
Method: as §1

[16] = tested on: heterologous cumate-inducible system; test: as above
Method: as §1

[17] = tested on: heterologous itaconate-inducible system; test: as above
Method: as §1

[18] = tested on: HpdR/P_H16_RS18295 3-hydroxypropanoate biosensor (pEH010); test: relative induction of RFP reporter vs primary effector (background-corrected); higher = stronger activation of the biosensor;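 further: RFP excited at 585 nm with emission read at 620 nm, culture medium blanks subtracted from fluorescence and absorbance prior to normalisation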
Method: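 C. necator H16 strains, each carrying one of 21 transcription factor/inducible promoter–mRFP biosensor plasmids, were grown in minimal medium in 96-well plates (robotic platform). Each was exposed to 46 structurally or metabolically related compounds at 5 mM at 30 °C. OD-normalised RFP fluorescence was read 6 h later and expressed as relative induction (%) = 100 × (FL compound − FL uninduced)/(FL primary inducer − FL uninduced); mean of n=4.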

[19] = tested on: SauR/P_H16_RS13695 sulfonatoacetate biosensor (pEH157); test: relative induction of RFP reporter vs primary effector; higher = stronger activation
Method: as §1

SMILES	relative induction of RFP reporter [1] [%]	relative induction of RFP reporter [2] [%]	relative induction of RFP reporter [3] [%]	relative induction of RFP reporter [4] [%]	relative induction of RFP reporter [5] [%]	relative induction of RFP reporter [6] [%]	relative induction of RFP reporter [7] [%]	relative induction of RFP reporter [8] [%]	relative induction of RFP reporter [9] [%]	relative induction of RFP reporter [10] [%]	relative induction of RFP reporter [11] [%]	relative induction of RFP reporter [12] [%]	relative induction of RFP reporter [13] [%]	relative induction of RFP reporter [14] [%]	relative induction of RFP reporter [15] [%]	relative induction of RFP reporter [16] [%]	relative induction of RFP reporter [17] [%]	relative induction of RFP reporter [18] [%]	relative induction of RFP reporter [19] [%]
O=C(O)CS(=O)(=O)O [sulfonatoacetate]	0.846	0.0162	-0.423	-0.0067	-4.35	-1.11	-0.143	-0.0115	-0.372	-0.165	-0.406	0.749	-0.434	0.0242	-0.561	0.916	0.693		
CCC(=O)O																		0.144	
C=CC(=O)O [acrylate]	-1.36	-0.0252	-0.281	0.00199	-7.94	0.12	-0.146	0.00921		-0.175	-0.587	-0.0524	-0.215	0.000569		0.803	0.117		0.114
N[C@@H](Cc1ccccc1)C(=O)O [L-phenylalanine]	-1.77	-0.0146	-0.263	-0.0737	-4.81	-2.3	57.7	0.00484	-1.24	-0.267	-0.485	0.153	-1.38	0.00514	-1.94	-2.37	-0.26		-0.0265
O=c1[nH]c(=O)c2nc[nH]c2[nH]1 [xanthine]	-1.36	0.0252	-0.537	-0.0092	-4.71	-1.02	-0.0594	0.0144	1.27	-0.198	-0.06	0.737		0.0204	-1.68	-0.479	0.00052		0.0306
